From article PMC4336329 (PLoS ONE, 2015)
Hit rate of the full screen: of about 310,000 compounds, about 14,000 (4.5%) showed an effect of 50% or more. Effects have a minus sign here. The sample holds strong results, similar compounds and a random draw of the others, so the mix is not that of the screen.

target: human ether-à-go-go-related gene (hERG) potassium channel (human, UniProt Q12809); assay: primary screen, population patch clamp on CHO cells stably expressing hERG; higher = less effect of the substance
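Also: peak tail current of the secondary pulse compared with the same well before compound.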

Sequence of human ether-à-go-go-related gene (hERG) potassium channel (Q12809 whole entry, looked up): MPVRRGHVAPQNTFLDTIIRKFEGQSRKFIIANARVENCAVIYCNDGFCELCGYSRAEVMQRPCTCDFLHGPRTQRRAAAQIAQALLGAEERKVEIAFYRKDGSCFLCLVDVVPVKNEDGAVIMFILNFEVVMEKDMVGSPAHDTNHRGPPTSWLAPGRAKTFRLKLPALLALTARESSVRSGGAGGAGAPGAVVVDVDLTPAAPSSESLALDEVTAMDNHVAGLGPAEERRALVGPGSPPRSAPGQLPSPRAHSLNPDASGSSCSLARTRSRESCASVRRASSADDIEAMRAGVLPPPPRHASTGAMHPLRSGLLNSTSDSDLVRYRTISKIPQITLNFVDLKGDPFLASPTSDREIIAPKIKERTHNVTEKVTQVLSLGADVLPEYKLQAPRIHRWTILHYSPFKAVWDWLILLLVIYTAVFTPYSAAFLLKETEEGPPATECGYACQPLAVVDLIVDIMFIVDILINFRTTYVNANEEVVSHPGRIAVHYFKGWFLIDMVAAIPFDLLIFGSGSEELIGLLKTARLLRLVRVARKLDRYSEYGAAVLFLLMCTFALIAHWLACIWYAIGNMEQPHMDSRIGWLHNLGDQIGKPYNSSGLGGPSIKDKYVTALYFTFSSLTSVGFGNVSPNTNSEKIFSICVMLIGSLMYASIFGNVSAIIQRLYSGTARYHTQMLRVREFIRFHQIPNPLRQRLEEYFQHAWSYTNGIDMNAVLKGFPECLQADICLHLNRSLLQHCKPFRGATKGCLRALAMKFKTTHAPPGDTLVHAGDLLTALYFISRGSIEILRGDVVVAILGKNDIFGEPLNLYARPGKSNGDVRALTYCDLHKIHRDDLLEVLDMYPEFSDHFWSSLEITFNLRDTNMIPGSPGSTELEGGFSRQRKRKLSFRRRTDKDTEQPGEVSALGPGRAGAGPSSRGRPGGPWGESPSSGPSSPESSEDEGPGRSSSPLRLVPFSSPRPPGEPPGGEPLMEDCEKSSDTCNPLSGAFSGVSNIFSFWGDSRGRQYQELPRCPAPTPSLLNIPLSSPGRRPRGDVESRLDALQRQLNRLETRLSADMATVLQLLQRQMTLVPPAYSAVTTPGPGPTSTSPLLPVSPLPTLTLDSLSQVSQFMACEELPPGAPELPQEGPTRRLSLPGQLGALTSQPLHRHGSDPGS

Row | Structure (SMILES) | hERG current change (%, negative = inhibition) at 10uM [%]
1 | O=C(NC1CCCCC1)C1CCN(c2nccs2)CC1 | 4.43
2 | CCOc1ccc(NC(=O)CN(C)C(=O)c2ccc(N3CCCCC3)c([N+](=O)[O-])c2)cc1OCC | -57.6
3 | O=C(O)C(Cc1ccccc1)n1cnnn1 (centres unmarked) | 7.85
4 | CC(=O)OCC(=O)NCCCOc1cccc(CN2CCCCC2)c1.Cl | -2.29
5 | CNC(=O)c1c(NC(=O)c2ccc(S(=O)(=O)N3CCCCC3C)cc2)sc2c1CCN(C)C2 (centres unmarked) | -3.92
6 | COc1ccc(CNC(=O)C2CC(=O)N(C3CCCC3)C2)cc1 (centres unmarked) | -8.14
7 | COc1ccc(C(=O)NCC(=O)OCc2ccc(F)cc2Cl)cc1OC | -1.96
8 | O=C(NCCN1CCN(c2cccc(Cl)c2)CC1)Nc1ccccc1 | -35.1
9 | O=C(CSc1cn(CC(=O)N2CCOCC2)c2ccccc12)N1CCOCC1 | 12.8
10 | Cc1ccc(N=Nc2c(O)[nH]c(=O)[nH]c2=O)c([N+](=O)[O-])c1 | -5.68
11 | O=C(NCC1CC1)[C@@H]1C[C@H]1[C@@H](NP(=O)(c1ccccc1)c1ccccc1)c1ccccc1 | -13.9
12 | CN(C)CCN(CC1CCCN(Cc2ccccc2F)C1)C(=O)Cc1c(F)cccc1F (centres unmarked) | -9.05
13 | CC(NC(=O)/C(=C/c1cccc([N+](=O)[O-])c1)NC(=O)c1ccco1)C(=O)O (centres unmarked) | 0.397
14 | [Cl-].c1ccc(C[n+]2c(-c3ccccc3)csc2Nc2ccccc2)cc1 | 19.6
15 | COC(=O)c1ccc(Nc2cc(C)nc3nc(C)nn23)cc1 | -37.8
16 | Cc1cccc(OCCOC(=O)c2ccc(F)c(S(=O)(=O)N3CCOCC3)c2)c1 | -18.1
17 | COc1ccc(C(CC(=O)N2CCCCC2)C(C)C)cc1 (centres unmarked) | 15.8
18 | O=C(/C=C/c1cccc([N+](=O)[O-])c1)NCc1ccccc1 | -23.2
19 | O=C(c1ccc(Cl)cc1)c1cc(-c2ccccn2)c(N2CCOCC2)s1 | -54.9
20 | COc1ccc(C(=O)NC2CCN(Cc3c(F)cccc3Cl)CC2)cc1OC | -1.46
21 | O=C(C1=C[C@H](c2coc3ccccc3c2=O)C[C@H](OCCCCO)O1)N1CCN(Cc2ccccc2)CC1 | -61.5
22 | c1ccc2c(CN3CCOCC3)c[nH]c2c1 | 15.1

Row | Structure (SMILES) | hERG current change (%, negative = inhibition) at 10uM [%]
23 | Cc1ccc2nc(COc3ccc(Cl)cc3)cc(=O)n2c1 | 15
24 | Cc1cccc(CN2CCCC(C(=O)Nc3ccccc3Oc3cccnc3)C2)c1 (centres unmarked) | -43.9
25 | Nc1ccc(C(=O)Oc2ccc([N+](=O)[O-])cc2)cc1 | 10.9
26 | Cc1ccccc1OC(C)C(=O)NC1CCCC1 (centres unmarked) | -2.63
27 | COc1ccc(-c2oc3ccc(N4CCOCC4)cc3c2C#CC2(O)CCCCC2)cc1 | 17.3
28 | Cc1ccccc1C(=O)NC(NC(=S)Nc1ccc(S(N)(=O)=O)cc1)C(Cl)(Cl)Cl (centres unmarked) | 19.3
29 | CC(C)Cn1c(=O)c2c(nc3n2CCCN3Cc2ccccc2)n(C)c1=O | -50
30 | CCCCCn1c(CN2CCN(c3cccc(Cl)c3)CC2)nc2c1c(=O)[nH]c(=O)n2C | -63.3
31 | CC1CN(S(=O)(=O)c2ccc(F)cc2)CN1C(=O)N1CCOCC1 (centres unmarked) | 17.6
32 | Cc1ccc(C)c(NC(=O)CSc2nnc(CCNC(=O)OC(C)(C)C)o2)c1 | -12.3
33 | COc1ccc(C[C@H]2CN3C(=NC[C@H]3Cc3ccccc3)N2CCNC(=O)c2ccc(C)c(Br)c2)cc1 | -69
34 | CCn1cnc2c1c(=O)n(CC(=O)Nc1ccc(C(N)=O)cc1)c(=O)n2Cc1ccccc1 | 13.8
35 | NC(=O)C1CCN(c2ccc(C(F)(F)F)cc2[N+](=O)[O-])CC1 | -20.1
36 | CC(=O)N1CCCN(Cc2cn(-c3cc(C)ccc3C)nc2-c2ccccc2)CC1 | -30.3
37 | Cc1ccc2oc(=O)c3cnn(CC(=O)NC4CCCCC4C)c3c2c1 (centres unmarked) | 8.43
38 | COc1ccc(C2=NOC(Cn3nc(C(=O)NCc4ccccc4OC)cc3-c3ccccc3)C2)cc1 (centres unmarked) | -16.2
39 | OCCC1CN(C/C=C/c2ccco2)CCN1Cc1ccccc1 (centres unmarked) | -8.57
40 | CNc1ccccc1C(C)(C)c1cc(C)[nH]n1 | 22.6
41 | O=C(Nc1nnc(-c2ccc(Cl)cc2)o1)c1cccc(N2C(=O)CCC2=O)c1 | 12.2
42 | COc1cccc(N2CCN(c3ccc4nnc(CCC(=O)N5CCC(C)CC5)n4n3)CC2)c1 | -66.4
43 | O=C(Nc1cccnc1)c1c(O)c2c(n(Cc3ccccc3)c1=O)CCCC2 | 2.61
44 | O=C(COc1ccc([N+](=O)[O-])cc1)N(Cc1ccccc1)Cc1ccccc1 | -41.5
